Among the data in PubChem BioAssay are composite z-score and composite Z-score values, retold here.

Assay [1] deals with Albumin (Bos taurus) (UniProt P02769). The assay is described as follows: bovine serum albumin binders on microarray, profiling panel, artefact control for SMM control protein annotation, biochemical, small-molecule microarray, Alexa647 label, 635/667 nm fluorescence (AID 1118).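 Also: score merges 667 nm emission intensity and signal-to-noise per printed compound spot.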 The settings on record: BSA-A647 binding, fluorescence 635 nm, higher = more signal.
Assay [2] can be described thus: small-molecule microarray binders of probe aXIP, primary screen, biochemical, NeuroSMM set, 635/667 nm fluorescence (AID 1119).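 Also: probe is the protein aXip251-270 applied at 1 µg/mL to compound-printed slides; binding of probe to printed compounds measured as 667 nm fluorescence plus signal to noise.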 The settings on record: higher = more signal, called active from +8 up or from −8 down.
Assay [3] can be described thus: small-molecule binders of probe aNOTCH3, primary screen, biochemical, small-molecule microarray, 635/667 nm fluorescence (AID 1120).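 Also: probe is a biotin-tagged antibody raised against NOTCH3 rather than NOTCH3 protein; score merges spot fluorescence near 667 nm with spot signal to noise.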 The settings on record: higher = more signal.
The nature of assay [4]: small-molecule binders of probe aNOTCH2, primary screen, biochemical, small-molecule microarray, 635/667 nm fluorescence (AID 1121).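 Also: score merges feature fluorescence read at 667 nm with its signal to noise.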 Particulars: higher = more signal.
For assay [5], the target named is Carbonic anhydrase 2 (Homo sapiens) (UniProt P00918). In words: CAII small-molecule binders, profiling panel, biochemical, small-molecule microarray, Alexa647-labelled CAII (AID 1122). The settings on record: CAII-A647 binding fluorescence, higher = more signal.
Assay [6] is described as follows: COS7 lysate on small-molecule microarray, probe aHis, 635 nm (AID 1123).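 Also: z-score combines 667nm fluorescence intensity with signal-to-noise per printed compound spot.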 The settings on record: COS7 cell lysate, fluorescence, higher = more signal.
Assay [7] can be described thus: compound binding in COS7 lysate, probe aLAP1, primary screen, cell lysate, small-molecule microarray (AID 1124).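 Also: lysate comes from COS7 cells expressing LAP1 and is applied at 0.3 µg/mL; score merges spot fluorescence near 667 nm with signal-to-noise over triplicate slides.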 Particulars: probe aLAP1, fluorescence, higher = more signal.
Assay [8] relates to Sam68 (KHDRBS1). The assay is described as follows: Sam68 small-molecule binders, primary screen, biochemical, small-molecule microarray, 635 nm fluorescence (AID 1125).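 Also: score merges 667 nm channel intensity with signal to noise over triplicate slides.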 Particulars: small-molecule microarray binding, higher = more signal.
Assay [9] relates to Chordin-like protein 2 (CHRDL2). The assay is described as follows: CHRDL2 small-molecule binders, primary screen, biochemical, small-molecule microarray, 635 nm fluorescence (AID 1126).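 Also: printed compound slides probed with Chrdl2 protein at 4 µg/mL for 1 h at 4 C; score merges 667 nm emission intensity with signal to noise over three replicate slides.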 Particulars: small-molecule microarray binding, fluorescence 635 nm; higher = more signal.
In assay [10] the target is Concanavalin-A (Canavalia ensiformis) (UniProt P02866). In words: ConA small-molecule binders, primary screen, artefact control for SMM control protein annotation, biochemical, small-molecule microarray, Alexa647 label, 635 nm (AID 1127).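 Also: z combines 667 nm emission intensity with signal-to-noise across three replicate slides.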 The settings on record: ConA-A647 binding fluorescence, higher = more signal.

Calls of active or inactive are those of the source.

Albumin (Bos taurus), sequence (P02769 whole entry, looked up): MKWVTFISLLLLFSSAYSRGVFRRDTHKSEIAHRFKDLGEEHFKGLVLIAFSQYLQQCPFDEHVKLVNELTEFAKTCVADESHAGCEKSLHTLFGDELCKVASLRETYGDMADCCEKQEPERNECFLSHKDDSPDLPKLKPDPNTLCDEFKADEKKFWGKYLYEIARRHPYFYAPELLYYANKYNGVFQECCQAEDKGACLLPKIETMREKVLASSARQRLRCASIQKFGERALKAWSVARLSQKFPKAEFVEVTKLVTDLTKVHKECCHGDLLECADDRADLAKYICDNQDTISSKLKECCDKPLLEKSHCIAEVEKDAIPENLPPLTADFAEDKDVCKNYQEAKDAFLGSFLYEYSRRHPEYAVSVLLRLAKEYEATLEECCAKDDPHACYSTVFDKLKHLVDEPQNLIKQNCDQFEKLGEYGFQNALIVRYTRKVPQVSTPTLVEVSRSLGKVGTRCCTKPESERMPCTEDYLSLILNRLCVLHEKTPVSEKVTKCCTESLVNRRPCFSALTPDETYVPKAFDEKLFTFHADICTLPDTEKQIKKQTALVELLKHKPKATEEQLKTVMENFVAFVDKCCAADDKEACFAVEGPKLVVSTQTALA
Concanavalin-A (Canavalia ensiformis), sequence (P02866 whole entry, looked up): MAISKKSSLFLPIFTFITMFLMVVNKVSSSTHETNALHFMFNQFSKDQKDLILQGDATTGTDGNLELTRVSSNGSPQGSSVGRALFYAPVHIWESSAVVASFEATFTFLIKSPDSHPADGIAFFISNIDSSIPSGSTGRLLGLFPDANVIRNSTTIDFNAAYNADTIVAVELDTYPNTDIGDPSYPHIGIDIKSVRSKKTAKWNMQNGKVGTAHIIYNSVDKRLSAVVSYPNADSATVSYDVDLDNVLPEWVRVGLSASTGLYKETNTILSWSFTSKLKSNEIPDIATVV

`C=CCC(OC(C)=O)[C@@H]1[C@@H](N(Cc2ccc(-c3ccccc3)cc2)C(=O)Cc2ccc(OC)cc2)c2cc(OCCCO)ccc2N1C(=O)Cc1ccc(OC)cc1` (stereo not given in full): the composite z-score was -0.0621 in assay [1]; 0.464 in assay [3]; 0.146 in assay [4]; 0.306 in assay [5]; 0.248 in [6]; 0.302 in assay [7]. In addition, the composite z-score in [8] is 0.0538; in assay [9], 0.235; in assay [10] it was -0.0563. Further, the composite Z-score in [2] was 0.445 (inactive).
Take `C=C(COC)/C(=C/C[C@@H](OC(=O)c1ccncc1)c1ccccc1OCCO)c1cnc2ccccc2c1`: the composite z-score was 0.57 in assay [1]; 0.265 in assay [3]; -0.0762 in [4]; 0.962 in assay [5]; 0.562 in assay [6]; 0.475 in assay [7]. For the same compound, the values for the composite z-score in [8], in assay [9] and in assay [10] were 1.3, 1.38 and 1.22, respectively. Also, in [2], the composite Z-score was 0.341 (inactive).
For the compound `COc1ccc(C(O)C2C=CC3C(=O)N(C)C(=O)C3N2Nc2ccccc2)cc1` (stereo not given), the composite z-score was determined as 0.986 in assay [1]; 0.344 in assay [3]; 0.0753 in [4]; 0.376 in assay [5]; 2.87 in assay [6]; 0.388 in assay [7]. In addition, the composite z-score in [8] was 1.28; in [9], -0.224; in assay [10], 1.17. Further, the composite Z-score in assay [2] is 0.195 (inactive).
For the compound `Cc1ccc(S(=O)(=O)N2[C@@H](c3ccccc3)C(C(=O)O)=CC[C@H]2c2ccc(F)cc2)cc1`, the composite z-score is 0.458 in assay [1]; -0.0044 in assay [3]; -0.116 in [4]; 0.893 in assay [5]; 3.31 in assay [6]; 1.72 in [7]. In addition, the composite z-score was 1.18 in assay [8], -1.09 in assay [9] and -0.177 in assay [10]. Besides, in assay [2], the composite Z-score was 0.615 (inactive).
As to `COc1ccc([Si](C)(C)[C@H]2[C@H](CC(=O)N3CCC[C@H]3CO)O[C@@]3(C(=O)N(C)c4ccccc43)[C@@H]2C)cc1`, the composite z-score was 0.728 in [1]; 0.103 in assay [3]; -0.103 in [4]; 0.487 in assay [5]; 0.459 in assay [6]; 0.378 in assay [7]. Besides, the composite z-score in [8] is 0.646; in assay [9], 0.808; in assay [10], 0.119. Also, in [2], the composite Z-score was 1.38 (inactive).
As to `COc1cccc(C)c1NC(=O)O[C@H]1[C@H](OC(=O)Nc2ccccc2-c2ccccc2)[C@@H](OC(=O)Nc2ccccc2-c2ccccc2)[C@@H](OC)O[C@@H]1CO`, the composite z-score in [1] was 0.848; in assay [3] it was 0.668; in assay [4], 0.0151; in [5] it was 0.712; in [6], 1.44; in assay [7], 0.762. Also, the composite z-score amounted to 1.3 in [8], 0.0298 in assay [9] and 1.02 in assay [10]. In addition, the composite Z-score in assay [2] is 0.694 (inactive).
With `COc1ccc([Si](C)(C)[C@@H]2[C@@H](CC(=O)N3Cc4ccccc4C[C@H]3CO)O[C@]3(C(=O)N(Cc4ccc(I)cc4)c4ccccc43)[C@H]2C)cc1`, the composite z-score in assay [1] is -0.145; in [3] it was 0.0676; in [4] it was -0.133; in [5], 0.284; in assay [6], 0.583; in assay [7], -0.098. The figures for the composite z-score in assay [8], in assay [9] and in assay [10] were 1, 1.35 and 0.957, respectively. The composite Z-score in [2] is 0.26 (inactive).
For `CC1(C)OB(/C=C\CC(OC(=O)c2ccncc2)c2ccccc2)OC1(C)C` (stereo not given), the composite z-score in assay [1] is 0.152; in assay [3], -0.0345; in assay [4], -0.0464; in [5], 0.918; in [6], 0.677; in assay [7], 0.953. Moreover, the composite z-score in assay [8] was 0.426; in assay [9], 0.381; in assay [10] it was -0.305. The composite Z-score in assay [2] was 0.142 (inactive).
For the compound `C=C(COC)C(=O)CC[C@H](OC(C)=O)c1ccc(CO)o1`, the composite z-score in assay [1] was 0.485; in assay [3] it was -0.0328; in assay [4], -0.14; in assay [5] it was 0.472; in assay [6], -0.273; in [7], -0.218. In addition, the composite z-score in assay [8] was -0.893; in [9], 0.268; in assay [10], 0.753. In addition, the composite Z-score in [2] is 4.03 (inactive).
Turning to `COC(=O)C1=CC(c2ccc(CO)cc2)=CC(C2CC2)N(Cc2cc3c(cc2Br)OCO3)C=C1C(=O)OC` (stereo not given), the composite z-score in assay [1] was determined as 0.861; in [3] it was 0.448; in assay [4] it was 0.165; in [5], 0.814; in assay [6], 2.82; in assay [7], 1.24. The composite z-score came out at 1.31 in assay [8], 0.0562 in assay [9] and 1.19 in assay [10]. The composite Z-score in assay [2] is 2.69 (inactive).
`CC[C@H]1C2=C3C(CC[C@H]4C(OCc5ccc(F)cc5C(F)(F)F)OC[C@](C)([C@@H]34)N(C(=O)OC(C)(C)C)C2)C(COC(C)=O)C1COC(C)=O` (stereo not given in full): the composite z-score in assay [1] worked out at 0.761; in [3] it was 0.335; in [4], 0.173; in assay [5] it was 0.345; in [6], 2.76; in assay [7], 0.2. Moreover, the composite z-score was 1.29 in [8], -1.23 in assay [9] and 0.957 in [10]. Further, the composite Z-score in assay [2] is -0.0238 (inactive).
In the case of `CC1C2C(CCCO)=CC(C3C(=O)N(C(N)=O)C(=O)C23)N1Cc1cccc(OC(F)(F)F)c1` (stereo not given), the composite z-score is 1 in [1]; -0.068 in assay [3]; -0.114 in assay [4]; 0.699 in assay [5]; 1.22 in [6]; 0.147 in [7]. Also, the values for the composite z-score in [8], in assay [9] and in [10] were 1.33, 0.0627 and -0.0715, respectively. In assay [2], the composite Z-score was 0.649 (inactive).
In the case of `CN1C(=O)C2C=CC(C(O)c3cccs3)N(N(c3ccccc3)c3ccccc3)C2C1=O` (stereo not given), the composite z-score was 0.994 in assay [1]; 0.17 in assay [3]; -0.0037 in assay [4]; 0.714 in [5]; 1.69 in [6]; 0.518 in [7]. For the same compound, the composite z-score was 1.02 in assay [8], -0.362 in [9] and 0.644 in assay [10]. Moreover, the composite Z-score in [2] was 0.343 (inactive).
As for `COc1ccc(C(=O)Nc2ccc(CN3C(=O)[C@@]4(O[C@@H](CC(=O)N(CCO)Cc5ccccc5)[C@H]([Si](C)(C)c5ccc(OC)cc5)[C@H]4C)c4ccccc43)cc2)cc1`, the composite z-score in assay [1] was 0.469; in assay [3], -0.222; in assay [4] it was -0.172; in assay [5], 0.294; in assay [6], 0.678; in assay [7], -0.294. For the same compound, the composite z-score came out at 0.0422 in [8], 1.01 in [9] and 1.1 in [10]. Besides, the composite Z-score in [2] was 0.226 (inactive).
On to `O=C(O)C1=CC[C@H]2C(=O)N(c3ccccc3)C(=O)[C@@H]12`, for which the composite z-score was 0.342 in assay [1]; 0.21 in assay [3]; -0.0216 in [4]; 0.425 in [5]; 1.33 in [6]; 0.453 in assay [7]. For the same compound, the composite z-score in assay [8] was 1.31; in assay [9] it was -0.0125; in assay [10], 1.02. For the same compound, in assay [2], the composite Z-score is 0.277 (inactive).
For the compound `COc1ccc([Si](C)(C)[C@H]2[C@H](CC(=O)N3CCC[C@H]3CO)O[C@@]3(C(=O)N(C)c4c(Br)cc(C)cc43)[C@@H]2C)cc1`, the composite z-score in assay [1] was found to be 0.824; in assay [3], 0.189; in assay [4] it was 0.503; in assay [5] it was 0.81; in assay [6] it was 2.52; in assay [7] it was 0.548. For the same compound, the composite z-score came out at 1.3 in [8], 1.38 in assay [9] and 1.19 in assay [10]. The composite Z-score in assay [2] is 3.93 (inactive).
